HEK293 tox – cytotoxic compounds in HEK 293 cells. HEK 293 viability, ATP luminescence (CellTiter-Glo), 48-72 h. Potency, µM (series often up to 115 µM), most hits filed as inhibitors. 94,000 tested, 6.6% active. AID 1345083; further: nearly all actives have a fitted effect of over 60% in size
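Viability of HEK 293 cells, plated at 250 cells/well, was judged by cellular ATP after compound treatment for 48 or 72 hr. Luminescence was imaged 10 min after CellTiter-Glo addition at room temperature.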
3T3 cytotox – kills NIH 3T3 cells | Potency, µM (top dose mostly 96.7 µM), usual class: inhibitors | 94,000 tested, 4.3% active | AID 1345082 | NIH 3T3 viability, CellTiter-Glo ATP luminescence, 48-72 h; further: nearly all actives have a fitted effect of over 55% in size
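Cytotoxicity was measured by CellTiter-Glo ATP luminescence after 48 or 72 h compound exposure at 37 °C. Mouse NIH 3T3 fibroblasts were seeded at 400 cells/well and dosed by 23 nL pin transfer.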
hNpr1 antagonist – human Npr1 receptor antagonism; P16066; HEK293 hNpr1 GloSensor cGMP, ANP-stimulated luminescence; Potency, µM (titrated, usually from 46.3 µM), actives largely listed as inhibitors; 76,000 tested, 1.6% active; calls by dose curve; further: nearly all actives have a fitted effect of over 60% in size
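Compound pre-incubated 30 min at room temperature on GloSensor-loaded HEK293 cells stably carrying hNpr1 and the pGS-40F cGMP biosensor. Stimulation uses hNppA at 0.1 nM final; luminescence is taken at baseline and 20 min post-agonist.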
Luciferase inh – Photinus pyralis luciferase inhibition. P08659. purified P. pyralis luciferase, luminescence, biochemical. Potency, µM (doses to about 115 µM), usual class: inhibitors. 76,000 tested, 2.5% active. AID 1347043; further: nearly all actives have a fitted effect of over 65% in size
Target sequence (P08659 whole entry, looked up): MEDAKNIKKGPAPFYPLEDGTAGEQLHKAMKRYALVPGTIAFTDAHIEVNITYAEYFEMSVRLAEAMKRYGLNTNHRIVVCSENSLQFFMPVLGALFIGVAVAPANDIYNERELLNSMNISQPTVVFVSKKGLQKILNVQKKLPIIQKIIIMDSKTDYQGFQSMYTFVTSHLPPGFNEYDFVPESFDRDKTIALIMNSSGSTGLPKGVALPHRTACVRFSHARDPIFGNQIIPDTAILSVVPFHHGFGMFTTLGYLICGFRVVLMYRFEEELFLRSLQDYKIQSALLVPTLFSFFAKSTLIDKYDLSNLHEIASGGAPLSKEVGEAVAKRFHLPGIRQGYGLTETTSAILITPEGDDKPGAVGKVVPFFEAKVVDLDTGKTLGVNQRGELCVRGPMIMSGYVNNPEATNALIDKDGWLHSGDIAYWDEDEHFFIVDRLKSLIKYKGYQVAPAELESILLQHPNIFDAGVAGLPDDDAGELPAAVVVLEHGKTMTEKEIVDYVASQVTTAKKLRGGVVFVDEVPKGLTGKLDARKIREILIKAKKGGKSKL
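FLuc 10nM, D-luciferin 10uM, ATP 10uM, Mg acetate 10mM, Tris acetate pH 7.5, Tween/BSA; cpd qHTS; enzyme added last; CCD luminescence.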
Each line names hits and unclear results; the compound was inactive in the other large screens. Shown are actives, neighbours in structure and some others; about 11% of the full set was active somewhere. Unless noted, the call rests on the fitted dose curve; in most records, active means well fitted curve in the direction sought with a large enough effect; inconclusive means small, poorly fitted or top-dose-only effect, or another doubt; inactive means no such curve, though single readings can be large; an effect the other way counts as inactive or inconclusive.

O=C(NC1CCN(c2cc(-c3ccc(F)cc3)[nH]n2)C1)c1cc(Cl)ccc1F (centres undefined)	HEK293 tox inconclusive, 3T3 cytotox 35µM
COc1ccc(-n2c(=O)c(C(=O)N3CCN(Cc4ccccc4)CC3)nc3cccnc32)cc1	none (no result: hNpr1 antagonist, Luciferase inh)
COc1ccccc1N1CCN(C(=O)c2cc3n(n2)CC(c2ccc(Cl)cc2)OC3)CC1 (centres undefined)	HEK293 tox inconclusive, 3T3 cytotox inconclusive, hNpr1 antagonist inconclusive
Cc1ccc(NC(=O)c2ccc3nc(-c4ccccn4)oc3c2)cc1	HEK293 tox inconclusive (no result: hNpr1 antagonist, Luciferase inh)
Cc1ccc(Cn2cc(-c3ccncc3)cc2C(=O)NCC2CC2)cc1	HEK293 tox inconclusive, 3T3 cytotox inconclusive
c1ccc(-c2noc(Nc3ccc4c(c3)OCCO4)n2)cc1	HEK293 tox 39.8µM, 3T3 cytotox inconclusive, Luciferase inh 22.4µM
Cc1ccccc1C(=O)N1CCN(c2ccnc3ccnn23)CC1	3T3 cytotox inconclusive (no result: hNpr1 antagonist, Luciferase inh)
CC(C)N1CC(C(=O)NCc2cccc(C(F)(F)F)c2)NC1=O (centres undefined)	none (no result: hNpr1 antagonist, Luciferase inh)
N#Cc1cc(CN2CCCC(C(=O)Nc3cccc(-c4ccc(F)cc4)c3)C2)c[nH]1 (centres undefined)	HEK293 tox 25µM, 3T3 cytotox 18µM
COc1cccc(-c2cn3cc(C(=O)NCC4CCCCC4)nc3s2)c1	HEK293 tox 22.4µM, 3T3 cytotox inconclusive (no result: hNpr1 antagonist, Luciferase inh)
c1ccc(CCN2CCNc3cc(Nc4ccc(N5CCOCC5)cc4)ncc3C2)cc1	HEK293 tox 50.1µM, 3T3 cytotox 35.5µM
CCOC(=O)[C@H]1[C@@H](O)C(=O)N(Cc2ccccc2)C12CCN(C(=O)c1cccs1)CC2	3T3 cytotox inconclusive (no result: hNpr1 antagonist, Luciferase inh)
COC(=O)c1cccc(NC(=S)N[C@H]2CO[C@H]3[C@@H]2OC[C@@H]3n2cc(CC3CCCCC3)nn2)c1	HEK293 tox 40µM, 3T3 cytotox inconclusive, hNpr1 antagonist inconclusive
CC(C)(Oc1nn(CC2CCOCC2)c2ccccc12)C(=O)NCCc1ccccc1	HEK293 tox 100µM, 3T3 cytotox inconclusive
CNC(=O)c1cc(C)nc2onc(C3CCCN3C(=O)c3cccc(Cl)c3)c12 (centres undefined)	HEK293 tox inconclusive (no result: hNpr1 antagonist, Luciferase inh)
CC(C)C[C@@H]1N[C@H](C(=O)NCc2ccco2)Cc2c[nH]c3cccc1c23	HEK293 tox 35µM, 3T3 cytotox 100µM
COc1ccc2cc(C3CN(C(=O)c4cccn4C)CCO3)ccc2c1 (centres undefined)	HEK293 tox inconclusive, 3T3 cytotox 40µM, hNpr1 antagonist 16µM, Luciferase inh 4.5µM
O=C(COc1ccc(-c2nnc3n2CCCC3)cc1)NCc1ccc2c(c1)OCO2	none
O=C(Nc1cccnc1)c1nc2c(o1)CCN(Cc1ccc3[nH]ccc3c1)CC2	HEK293 tox 100µM, 3T3 cytotox inconclusive, Luciferase inh 35µM
O=C(NCc1cccc(C(F)(F)F)c1)C1CCCN(Cc2cccc(-c3cccs3)c2)C1 (centres undefined)	HEK293 tox inconclusive, 3T3 cytotox 7.9µM (no result: hNpr1 antagonist, Luciferase inh)
O=C(N[C@H]1CCN2C(=O)c3cc(-c4ccc(Cl)cc4)ccc3NC(=O)[C@H]12)c1cccs1	HEK293 tox inconclusive, 3T3 cytotox inconclusive, Luciferase inh 11.2µM
COc1ccc(C(=O)N2CCCC(c3nn(C)c(=O)n3C(C)C)C2)cc1OC (centres undefined)	none (no result: hNpr1 antagonist, Luciferase inh)
Clc1ccc(CNC[C@H]2Cn3c(-c4ccccc4)cnc3CO2)cc1	HEK293 tox 100µM, 3T3 cytotox 89.1µM, hNpr1 antagonist inconclusive
Cc1ccc(-c2cc(C(=O)NCCN3CCN(C)CC3)n(C)c2)cc1	HEK293 tox inconclusive, 3T3 cytotox inconclusive
Cc1nn(-c2ccccc2)c2c1C(C1CC1)N(CC1CN(C(=O)N(C)C)C1)C2=O (centres undefined)	HEK293 tox 45µM, 3T3 cytotox inconclusive (no result: hNpr1 antagonist, Luciferase inh)
CN(C1CCCc2ccccc21)S(=O)(=O)c1cccc(C(F)(F)F)c1 (centres undefined)	HEK293 tox inconclusive, 3T3 cytotox inconclusive
O=C(NC1CCCN(c2cc(-c3ccc(F)cc3)[nH]n2)C1)c1ccc(C(F)(F)F)cc1 (centres undefined)	HEK293 tox inconclusive
C=CCN1C[C@@H]2C[C@@H](C(N)=O)N(C(=O)c3ccc(Cl)cc3)c3cccc(c32)C1=O	3T3 cytotox inconclusive (no result: hNpr1 antagonist, Luciferase inh)
Clc1cccc(-c2cnc([C@@H]3COCCN3C3CCCCC3)[nH]2)c1	HEK293 tox 79µM, 3T3 cytotox inconclusive
COc1ccc(-c2noc(-c3nc(Cc4cccc(F)c4)no3)n2)cc1	none
O=C(NC1CC1)c1cc2n(n1)CC(c1ccc3c(c1)OCO3)OC2 (centres undefined)	3T3 cytotox inconclusive
Cc1ccc(C(=O)N2CCC(C(=O)N3CCC4(CC3)CC(=O)Nc3ccccc3O4)CC2)cc1	HEK293 tox inconclusive (no result: hNpr1 antagonist, Luciferase inh)
CCc1ccc(NC(=O)N2CCCC(c3noc(COc4ccccc4F)n3)C2)cc1 (centres undefined)	HEK293 tox inconclusive, 3T3 cytotox inconclusive, hNpr1 antagonist inconclusive, Luciferase inh 2.2µM
N#CC1CCN(C(=O)c2ccc3nnc(-c4ccc(Cl)cc4)n3c2)CC1	none (no result: hNpr1 antagonist, Luciferase inh)
COc1ccc(CC(=O)NCc2cc(C)cc3c(C)c(C)[nH]c23)c(OC)c1	HEK293 tox inconclusive, 3T3 cytotox inconclusive
O=C1Nc2ccccc2CC12CCN(Cc1ccsc1)CC2	none
O=C1NCCCCCCN(Cc2ccc(C(F)(F)F)cc2)[C@H]2CCC[C@@H]12	HEK293 tox 40µM, 3T3 cytotox inconclusive
O=C(CN1C(=O)NC(c2ccc(Cl)cc2)C2=C1COC2=O)Nc1ccc(Cl)cc1F (centres undefined)	HEK293 tox inconclusive, 3T3 cytotox 35µM
COc1cccc(CCC(=O)N2CCC(N3C(=O)N(C)CC34CCOC4)CC2)c1 (centres undefined)	3T3 cytotox inconclusive (no result: hNpr1 antagonist, Luciferase inh)
CN1C[C@@H](NC(=O)Nc2ccc(F)cc2F)C[C@H]1c1nc(-c2ccncc2)no1	HEK293 tox inconclusive, 3T3 cytotox inconclusive, Luciferase inh inconclusive
Cc1nn(-c2ccccc2)c2c1C(C1CC1)N(C1CCN([S+](=O)([O-])c3ccccc3)C1)C2=O (centres undefined)	none (no result: hNpr1 antagonist, Luciferase inh)
COc1ccccc1-c1cn2c(n1)CO[C@@H](CNC(=O)c1ccc(Cl)cc1)C2	HEK293 tox 100µM, 3T3 cytotox inconclusive
O=C(NCc1ccccn1)C1CCCCN1Cc1ccc(-c2ccsc2)cc1 (centres undefined)	HEK293 tox 39.8µM, 3T3 cytotox 39.8µM (no result: hNpr1 antagonist, Luciferase inh)
COc1cc(OC)cc(C(=O)N2CCN(c3cc(-c4cccs4)[nH]n3)CC2)c1	HEK293 tox inconclusive, 3T3 cytotox inconclusive
Cc1ccc(S(=O)(=O)Nc2ccc(C)n(CC(=O)Nc3ccccc3)c2=O)cc1	none
OC(c1nc(Nc2ccc(N3CCOCC3)cc2)n[nH]1)C1CC1 (centres undefined)	HEK293 tox inconclusive, 3T3 cytotox inconclusive
Cc1nn(-c2ccccc2)c2c1C(C(C)C)N(C1CCCN(C(=O)Cc3cccc(Cl)c3)C1)C2=O (centres undefined)	HEK293 tox 28µM, 3T3 cytotox inconclusive (no result: hNpr1 antagonist, Luciferase inh)
O=C(CC1CCCCN(Cc2ccccc2)C1=O)Nc1ccc(F)cc1F (centres undefined)	HEK293 tox inconclusive
CC1(C)C(=O)N(Cc2ccccc2)[C@H]2CN(CC3CCOC3)C[C@H]2[S+]1(=O)[O-] (some centres undefined)	3T3 cytotox 89µM
COCCc1ccc(OCc2ccccc2-c2cc(C)n[nH]c2=O)cc1	none

Bioassay records deposited in PubChem BioAssay by National Center for Advancing Translational Sciences (NCATS).
